# Values joined by “and” are separate entries in the source; they are usually repeats but may differ in a detail not shown here. Identical values can stand only once. This is part of a sample that, as a whole, favours compounds with a hit. Of some 83,000 tested, about 20% had one in any assay.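 Step 1: grow cells in 96-well plates. Step 2: add test compound at a single concentration. Step 3: incubate 48 h. Step 4: record percent growth.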 Values without a mark were called inactive. Active and inactive are the calls of the source. How the source made its calls: active means growth percent below 10; inactive means the rest.
# Tests used:
# Test in all cases: NCI-60 one-dose screen, 48 h (100 = growth as untreated, 0 = no growth, -100 = all killed)
# Conditions in all cases: 10 µM unless noted
# [1] = tested on: NCI-H23 lung
# [2] = tested on: NCI-H226 lung
# [3] = tested on: NCI-H322M lung
# [4] = tested on: HOP-62 NSCLC
# [5] = tested on: NCI-H460 lung
# [6] = tested on: HOP-92 NSCLC
# [7] = tested on: NCI-H522 lung
# [8] = tested on: A549/ATCC NSCLC
# [9] = tested on: 786-0 renal
# [10] = tested on: COLO 205 colon
# [11] = tested on: DU-145 prostate
# [12] = tested on: K-562 leukemia
# [13] = tested on: MALME-3M melanoma
# [14] = tested on: MDA-MB-231 breast
# [15] = tested on: RXF 393 renal
# [16] = tested on: SF-268 CNS
# [17] = tested on: SF-295 CNS
# [18] = tested on: SF-539 CNS
# [19] = tested on: UACC-257 melanoma
# [20] = tested on: M14 melanoma
Compound,growth [1],growth [2],growth [3],growth [4],growth [5],growth [6],growth [7],growth [8],growth [9],growth [10],growth [11],growth [12],growth [13],growth [14],growth [15],growth [16],growth [17],growth [18],growth [19],growth [20]
COc1ccc(-c2ccccc2)cc1-c1c(Nc2cc(Cl)cc(Cl)c2O)c(=O)c1=O,2.65% (active),19.3%,11.3%,2.04% (active),7.61% (active),-24.5% (active),-19.6% (active),8.72% (active),17.3%,48.1%,20.5%,13.5%,-19.4% (active),15%,-13% (active),18.3%,-6.58% (active),12.7%,2.86% (active),24.6%
COC1/C=C/OC2(C)Oc3c(C)c(O)c4c(O)c(c(C=NOC(c5ccccc5)c5ccccc5)c(O)c4c3C2=O)NC(=O)/C(C)=C/C=C/C(C)C(O)C(C)C(O)C(C)C(OC(C)=O)C1C (stereo not given),21.8%,20.3%,47.4%,-89.5% (active),2.85% (active),-8.12% (active),13%,16.3%,12.2%,-88.2% (active),37.9%,17.1%,23.5%,8.78% (active),-3.93% (active),44.2%,1.59% (active),31.3%,12.2%,23.2%
COc1cc2nc3cc([N+](=O)[O-])ccc3c(NCCNCC(C)(C)O)c2cc1OC,-34.1% (active),-4.58% (active),-3.78% (active),-23% (active),-38.7% (active),-45.6% (active),-40.3% (active),-9.76% (active),2.27% (active),-70.1% (active),-8.55% (active),1.28% (active),-74.4% (active),-28.5% (active),-47.3% (active),-10.8% (active),16.4%,-20.8% (active),-61.8% (active),-75.7% (active)
CCCCC#Cc1c(/C=C(\CCCC)SCC)n(C)c(=O)[nH]c1=O,94.1%,93.2%,97.7%,94.8%,93.8%,82.8%,79.7%,83.1%,98.5%,108%,110%,72.2%,112%,102%,-12.1% (active),93.7%,114%,98.4%,98.9%,105%
CC(=O)N1N=C(c2ccc(F)cc2)CC1c1sc(N(C)Cc2ccccc2)nc1Cl (stereo not given),85.1%,102%,99.6%,91.7%,106%,85.9%,81.6%,88.6%,84.9%,98.7%,103%,75.1%,102%,101%,101%,87.1%,97.6%,104%,118%,95.2%
CC(Sc1ccccc1)C(=O)O (stereo not given),96%,99.3%,109%,83.4%,111%,97%,102%,99.3%,118%,143%,107%,152%,67.5%,93.2%,94.2%,105%,91.8%,103%,103%,95.2%
CSc1nnc(-c2cc3c([nH]c4ccccc43)c(-c3cccc(O)c3)n2)n1-c1ccc(C)cc1,70.9%,57.6%,70.3%,44.9%,11.4%,21.3%,-2.1% (active),29.4%,37.8%,76.5%,62.8%,10.2%,42%,25.7%,2.76% (active),48.7%,15%,32.3%,42.5%,6.07% (active)
CN(C)CC1(C)Cc2ccsc2C1O (stereo not given),106% and 109%,105%,119%,105% and 108%,112% and 108%,101% and 108%,94.5% and 94.3%,112% and 110%,97.2% and 94.9%,106% and 105%,116% and 97.1%,104% and 92.8%,98.8%,113% and 111%,108% and 109%,113% and 102%,121% and 115%,93.4% and 105%,108% and 110%,111% and 108%
NCCOCCOc1ccccc1,97.2%,103%,96.1%,109%,103%,64.8%,93.1%,104%,100%,113%,101%,108%,97.8%,114%,124%,97.8%,103%,108%,106%,102%
CC1=C2[C@@H](CC1)[C@]1(C)O[C@@](C(C)C)(C[C@H]1OC(=O)CO)[C@H]2OC(=O)C1CC1c1ccccc1 (stereo not given in full),92.8%,78.2%,84.7%,82.4%,85.6%,87.3%,73.9%,73.9%,91.2%,107%,100%,67.7%,91.7%,89.7%,69.3%,76.2%,67.4%,101%,88.8%,88.3%
COc1ccc(Cl)cc1Nc1nc(C(F)(F)F)ccc1C(=O)N/N=C/c1ccc(N(C)C)cc1,95.4%,105%,80.8%,73.6%,143%,85.4%,105%,97%,76%,92.2%,117%,122%,92.2%,72.9%,75.6%,107%,154%,115%,110%,81.3%
COCCn1cc(-c2csc(-c3cn(C)c4ccc(F)cc34)n2)c2cccnc21,76.3%,83%,75.7%,93.2%,51.6%,64.7%,30.8%,60.6%,62%,61.6%,69.9%,2.01% (active),84.8%,51.5%,72.3%,77.2%,73.7%,78.1%,83.8%,50.5%
COC(=O)c1nc(-c2ccc(C)cc2)oc1S(=O)(=O)c1ccc(Cl)cc1,91.3%,96%,99.6%,97.4%,109%,95.1%,59.6%,100%,86.1%,70.5%,113%,9.37% (active),31%,87%,120%,97.1%,108%,96.6%,100%,79.7%
